The results in this text go back to PubChem BioAssay (NCI).

Test [1] in a line: NCI Yeast Anticancer Drug Screen. Data for the rad50 strain (AID 155).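 Further: 0% = growth of vehicle-only cultures of the same strain.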 The conditions noted are these: S. cerevisiae rad50 strain growth inhibition, hits give high values. In short, it runs like this:
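Genetically altered yeast (DNA repair pathway); compound treatment; growth inhibition vs vehicle ctrl.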

A short description of test [2]: NCI Yeast Anticancer Drug Screen. Data for the mec2-1 strain (AID 157). The conditions noted are these: S. cerevisiae mec2-1 strain, hits give high values. Summed up: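 Compounds were applied to mec2-1 yeast cells. Their growth was then compared with that of vehicle-treated cultures to give growth inhibition.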
A short description of test [3]: NCI Yeast Anticancer Drug Screen. Data for the sgs1 mgt1 strain (AID 161).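 Further: 0% = growth of cultures given vehicle only.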 The conditions noted are these: S. cerevisiae sgs1 mgt1 strain, hits give high values. In short, it runs like this:
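This yeast growth screen uses a strain with defined DNA-repair lesions; compound-treated growth is compared with vehicle-treated growth.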

The nature of test [4]: NCI Yeast Anticancer Drug Screen. Data for the cln2 rad14 strain (AID 165).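 Further: 0% = growth equal to vehicle treated cultures.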 The conditions noted are these: S. cerevisiae cln2 rad14 strain, hits give high values. In short, it runs like this:
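Strain: cln2 rad14 yeast, altered in cell cycle control and DNA damage repair. Read-out: growth inhibition vs vehicle.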

The nature of test [5]: NCI Yeast Anticancer Drug Screen. Data for the bub3 strain (AID 167). The conditions noted are these: S. cerevisiae bub3 mutant strain, hits give high values. Summed up:
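Yeast carrying a defined mutation is treated with each compound, and growth is compared with that of vehicle-exposed cells to give inhibition.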

Test [6] in a line: NCI Yeast Anticancer Drug Screen. Data for the mlh1 rad18 strain (AID 175). The following applies: S. cerevisiae mlh1 rad18 strain growth inhibition, hits give high values. In short, it runs like this: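 A repair-deficient yeast strain is exposed to test compound, and growth is scored relative to vehicle-treated controls.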
[7] abbreviates: at 5.0 µM (retest, dose inferred, filed as 0.5).
Setting [8] is: at 50.0 µM (retest, dose inferred, filed as 5.0).

The panel holds about 79,000 compounds, 15% with a hit somewhere; the sample as a whole holds those more often. Calls of active or inactive are those of the source. No stated cut-off is given here; in the data, active means growth inhibition above about 70%; inactive means the rest.

As to `O=S(=O)(CC(Cl)c1ccccc1)c1nc2ccccc2s1` (stereo not given), the growth inhibition in test [1] (setting [7]) is -7% (inactive); in test [1] (setting [8]), -7% (inactive); in test [1] (at 50.0 µM) it was 69.5% (inactive); in test [2] (setting [7]), 2% (inactive); in test [2] (setting [8]), 2% (inactive); in test [2] (at 50.0 µM) it was 79.1% (active). Further, the growth inhibition is 9% (inactive) in test [3] (setting [7]); 9% (inactive) in test [3] (setting [8]); 72.7% (active) in test [3] (at 50.0 µM); -14% (inactive) in test [4] (setting [7]); -14% (inactive) in test [4] (setting [8]); 43.2% (inactive) in test [4] (at 50.0 µM). For the same compound, the growth inhibition in test [5] (setting [7]) was -30% (inactive); in test [5] (setting [8]) it was -30% (inactive); in test [5] (at 50.0 µM) it was 71.4% (active); in test [6] (setting [7]) it was -13% (inactive); in test [6] (setting [8]) it was -13% (inactive); in test [6] (at 50.0 µM), 47% (inactive).

Turning to `CCOC(=O)C(Cc1ccccc1[N+](=O)[O-])C(=O)OCC`, the growth inhibition in test [1] (setting [7]) was -5% (inactive); in test [1] (setting [8]), -33% (inactive); in test [1] (at 50.0 µM), 5.4% (inactive); in test [2] (setting [7]), -27% (inactive); in test [2] (setting [8]) it was -5% (inactive); in test [2] (at 50.0 µM), -3.7% (inactive). Also, the growth inhibition in test [3] (setting [7]) is -21% (inactive); in test [3] (setting [8]) it was 3% (inactive); in test [3] (at 50.0 µM) it was 28.6% (inactive); in test [4] (setting [7]), 17% (inactive); in test [4] (setting [8]), 10% (inactive); in test [4] (at 50.0 µM), 7.75% (inactive). Also, the growth inhibition in test [5] (setting [7]) is 30% (inactive); in test [5] (setting [8]) it was 3% (inactive); in test [5] (at 50.0 µM), 44.6% (inactive); in test [6] (setting [7]) it was 0% (inactive); in test [6] (setting [8]), -22% (inactive); in test [6] (at 50.0 µM) it was 20.5% (inactive).

In the case of `CCSSC(=Nc1ccccc1)OCC(C)C`, the growth inhibition in test [1] (setting [7]) is 17% (inactive); in test [1] (setting [8]), 91% (active); in test [1] (at 50.0 µM) it was 62% (inactive); in test [2] (setting [7]), 18% (inactive); in test [2] (setting [8]) it was 70% (active); in test [2] (at 50.0 µM), 80.4% (active). In addition, the growth inhibition was 47% (inactive) in test [3] (setting [7]); 97% (active) in test [3] (setting [8]); 71.8% (active) in test [3] (at 50.0 µM); 50% (inactive) in test [4] (setting [7]); 92% (active) in test [4] (setting [8]); 30.8% (inactive) in test [4] (at 50.0 µM). Besides, the growth inhibition in test [5] (setting [7]) was 52% (inactive); in test [5] (setting [8]) it was 97% (active); in test [5] (at 50.0 µM), 84.4% (active); in test [6] (setting [7]), 23% (inactive); in test [6] (setting [8]), 82% (active); in test [6] (at 50.0 µM), 80% (active).

Regarding `CCCCCCCCCCCCCCCC[N+](C)(C)c1nc(Cl)nc(Cl)n1`, the growth inhibition in test [1] (setting [7]) is 99% (active); in test [1] (setting [8]) it was 99% (active); in test [1] (at 50.0 µM) it was 99.3% (active); in test [2] (setting [7]) it was 100% (active); in test [2] (setting [8]) it was 100% (active); in test [2] (at 50.0 µM), 98.1% (active). Moreover, the growth inhibition in test [3] (setting [7]) was 100% (active); in test [3] (setting [8]), 100% (active); in test [3] (at 50.0 µM) it was 99.2% (active); in test [4] (setting [7]), 98% (active); in test [4] (setting [8]), 99% (active); in test [4] (at 50.0 µM) it was 95.5% (active). Moreover, the growth inhibition is 99% (active) in test [5] (setting [7]); 99% (active) in test [5] (setting [8]); 99.3% (active) in test [5] (at 50.0 µM); 99% (active) in test [6] (setting [7]); 99% (active) in test [6] (setting [8]); 95.8% (active) in test [6] (at 50.0 µM).

Regarding `O=C(CC(=O)CC(O)(c1ccccc1)c1ccccc1)CC(=O)c1ccccc1`, the growth inhibition in test [1] (setting [7]) is -4% (inactive); in test [1] (setting [8]), 95% (active); in test [1] (at 50.0 µM) it was 98.4% (active); in test [2] (setting [7]), -10% (inactive); in test [2] (setting [8]) it was 98% (active); in test [2] (at 50.0 µM), 98% (active). For the same compound, the growth inhibition in test [3] (setting [7]) was 0% (inactive); in test [3] (setting [8]) it was 98% (active); in test [3] (at 50.0 µM) it was 98% (active); in test [4] (setting [7]) it was -11% (inactive); in test [4] (setting [8]) it was 94% (active); in test [4] (at 50.0 µM) it was 98% (active). The growth inhibition in test [5] (setting [7]) is -8% (inactive); in test [5] (setting [8]), 96% (active); in test [5] (at 50.0 µM) it was 97.2% (active); in test [6] (setting [7]) it was 30% (inactive); in test [6] (setting [8]), 97% (active); in test [6] (at 50.0 µM), 98% (active).
